# Results reported in PubChem BioAssay (EPA / NIEHS).
# “And” between values parts separate entries of the source, which are not always exact repeats. Equal values may be shown once. Inconclusive results are not listed. Where a structure was tested more than once in an assay, its records may differ in their call. The source made the active and inactive calls. The calls were made as follows, unless noted: active = hit-call score of the fitted dose curve at least 0.9, where 1 is the maximum; inactive = score below 0.9.
# Experiments:
# [1] = BSK_3C_VCAM1: BioMAP Diversity Plus: 3C Assay for Vascular cell adhesion molecule 1 (VCAM1) Biomarker Activity (AID 2282999); settings: BioMAP 3C HUVEC, VCAM1 ELISA, cytokine-stimulated; actives raise or lower the signal
# In short: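 Endothelial cells from human umbilical vein are treated with test chemical. At 24 h, VCAM-1 is measured by ELISA, and responses in either direction are fitted relative to DMSO.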
# [2] = BSK_4H_Eotaxin3: BioMAP Diversity Plus: 4H Assay for Eotaxin 3 Biomarker Activity (AID 2283000); settings: primary human endothelial cells (HUVEC); actives raise or lower the signal;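 as to outcome: CCL26 protein level quantified by ELISA in parallel with SRB cytotoxicity check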
# In short: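 HUVEC, 24 h post-dose, ELISA for Eotaxin-3/CCL26. Gain or loss of signal fitted bidirectionally vs DMSO baseline.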
# [3] = target: human Peroxisome Proliferator-activated Receptor alpha (PPARa), PPARA (gene 5465) (UniProt Q07869); experiment: ATG_PPARa_TRANS: Attagene TRANS-FACTORIAL HepG2 Assay for human Peroxisome Proliferator-activated Receptor alpha (PPARa) (AID 2283001; active = hit-call score of the fitted dose curve at least 0.9, where 1 is the maximum;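 as to AC50: potency for gain of reporter signal over DMSO so agonist or activator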)
# In short: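 Reporter transcripts from GAL4-UAS units in transfected HepG2 were quantified 24 h after dosing. Detection used reverse transcription, PCR, fluorescent primer extension and capillary electrophoresis, with DMSO as baseline.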
# [4] = target: human Peroxisome Proliferator-activated Receptor delta (PPARd), PPARD (gene 5467) (UniProt Q03181); experiment: ATG_PPARd_TRANS: Attagene TRANS-FACTORIAL HepG2 Assay for human Peroxisome Proliferator-activated Receptor delta (PPARd) (AID 2283002; active = hit-call score of the fitted dose curve at least 0.9, where 1 is the maximum)
# In short: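 Read-out is induced reporter mRNA, quantified by RT-PCR with fluorescent labelling and capillary electrophoresis after 24 h dosing. Cells are HepG2 transiently carrying multiple GAL4-UAS reporter units driven by exogenous NR-GAL4 chimeras; DMSO serves as baseline.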
# [5] = read-out: Intercellular Adhesion Molecule 1 (ICAM1), ICAM1 (gene 3383); experiment: BSK_3C_ICAM1: BioMAP Diversity Plus: 3C Assay for Intercellular Adhesion Molecule 1 (ICAM1) Biomarker Activity (AID 2283003); settings: primary human endothelial cells (HUVEC); actives raise or lower the signal
# In short: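 Primary human umbilical vein endothelial cells in the BioMAP 3C system were exposed to chemicals for 24 h, then ICAM-1 was quantified by ELISA. Activity was fitted bidirectionally against the DMSO negative control baseline.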
# [6] = target: human Retinoic Acid Receptor beta (RARb), RARB (gene 5915) (UniProt P10826); experiment: ATG_RARb_TRANS: Attagene TRANS-FACTORIAL HepG2 Assay for human Retinoic Acid Receptor beta (AID 2283004; active = hit-call score of the fitted dose curve at least 0.9, where 1 is the maximum)
# In short: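 HepG2 cells transiently transfected with multiplexed GAL4-UAS reporter units expressing chimeric NR–Gal4 fusions; 24 h compound exposure. Reporter mRNA quantified by RT-PCR, 6-FAM labelling, HpaI digestion and capillary electrophoresis; gain-of-signal fitted against DMSO baseline.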
# [7] = target: Retinoic acid receptor alpha (Homo sapiens) (UniProt P10276); experiment: ATG_RARa_TRANS: Attagene TRANS-FACTORIAL HepG2 Assay for human Retinoic Acid Receptor alpha (RARa) (AID 2283005; active = hit-call score of the fitted dose curve at least 0.9, where 1 is the maximum)
# In short: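 Reporter transcripts, measured by RT-PCR with fluorescent labeling and capillary electrophoresis after 24 h dosing, reflect activity of an exogenous human RARa–GAL4 fusion in transiently transfected HepG2. Fitted for increase relative to DMSO.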
# [8] = BSK_3C_Proliferation: Cell Proliferation Assessment in the BioMAP Diversity Plus: 3C Assay (AID 2283006); settings: primary human endothelial cells (HUVEC);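 as to AC50: potency may reflect either rise or fall in cell number versus DMSO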
# In short: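 Human umbilical vein endothelial cells were grown sub-confluent and exposed to chemical for 48 h, then fixed with 10% TCA and stained with 0.1% sulforhodamine B; absorbance at 560 nm gave relative cell number, fitted bidirectionally against DMSO baseline.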
# [9] = target: Peroxisome proliferator-activated receptor gamma (Homo sapiens) (UniProt P37231); experiment: ATG_PPARg_TRANS: Attagene TRANS-FACTORIAL HepG2 Assay for human Peroxisome Proliferator-activated Receptor-gamma (PPARg) (AID 2283007; active = hit-call score of the fitted dose curve at least 0.9, where 1 is the maximum)
# In short: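 Twenty-four hours after chemical dosing of transiently transfected HepG2 cells, isolated RNA was converted to cDNA, reporter sequences amplified and 6-FAM-labelled, then HpaI-digested and analysed by capillary electrophoresis. Signal increase against DMSO was fitted.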
# [10] = target: Nuclear receptor subfamily 1 group I member 2 (Homo sapiens) (UniProt O75469); experiment: ATG_PXR_TRANS: Attagene TRANS-FACTORIAL HepG2 Assay for human Pregnane X Receptor (PXR) (AID 2283008; active = hit-call score of the fitted dose curve at least 0.9, where 1 is the maximum)
# In short: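 Fluorescence intensity of FAM-labelled, HpaI-digested reporter amplicons, separated by capillary electrophoresis, quantifies induction. HepG2 cells with PXR-Gal4 trans-reporter system were exposed 24 h; DMSO defines baseline.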
# [11] = target: human Retinoic Acid Receptor gamma (RARg), RARG (gene 5916) (UniProt P13631); experiment: ATG_RARg_TRANS: Attagene TRANS-FACTORIAL HepG2 Assay for human Retinoic Acid Receptor gamma (RARg) (AID 2283009; active = hit-call score of the fitted dose curve at least 0.9, where 1 is the maximum)
# In short: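 HepG2 cells transiently transfected with multiplexed reporter units expressing chimeric RARg-GAL4 and GAL4-UAS-driven reporters; 24 h compound exposure. Reporter mRNA quantified by RT-PCR with fluorescent labelling and capillary electrophoresis; gain-of-signal fitted relative to DMSO baseline.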
# [12] = target: human RAR-related Orphan Receptor beta (RORb), RORB (gene 6096) (UniProt Q92753); experiment: ATG_RORb_TRANS: Attagene TRANS-FACTORIAL HepG2 Assay for human RAR-related Orphan Receptor beta (RORb) (AID 2283010; active = hit-call score of the fitted dose curve at least 0.9, where 1 is the maximum)
# In short: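 HepG2 cells were transiently transfected with multiplexed GAL4-UAS reporter units expressing chimeric nuclear receptor–GAL4 proteins, then dosed for 24 h. Reporter mRNA was quantified by RT-PCR with fluorescent labelling and capillary electrophoresis; gain of signal was fitted relative to DMSO.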
# [13] = target: human RAR-related Orphan Receptor gamma (RORg), RORC (gene 6097) (UniProt P51449); experiment: ATG_RORg_TRANS: Attagene TRANS-FACTORIAL HepG2 Assay for human RAR-related Orphan Receptor gamma (RORg) (AID 2283011; active = hit-call score of the fitted dose curve at least 0.9, where 1 is the maximum)
# In short: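 Readout: reporter transcript induction (RT-PCR, fluorescent primer extension, capillary electrophoresis) after 24 h compound exposure of transiently transfected HepG2 cells carrying a RORg-Gal4 chimera and GAL4-UAS reporters; DMSO served as baseline, with increasing signal fitted.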
# [14] = target: human Retinoid X Receptor beta (RXRb), RXRB (gene 6257) (UniProt P28702); experiment: ATG_RXRb_TRANS: Attagene TRANS-FACTORIAL HepG2 Assay for human Retinoid X Receptor beta (RXRb) (AID 2283013; active = hit-call score of the fitted dose curve at least 0.9, where 1 is the maximum)
# In short: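 HepG2 cells transiently transfected with multiplexed reporter units driven by GAL4-UAS and exogenous chimeric NR-Gal4 proteins; treated 24 h. Reporter mRNA measured by RT-PCR, 6-FAM labelling and capillary electrophoresis; gain-of-signal fitted versus DMSO baseline.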
# [15] = target: human Thyroid Receptor alpha (THRa1), THRA (gene 7067) (UniProt P10827); experiment: ATG_THRa1_TRANS: Attagene TRANS-FACTORIAL HepG2 Assay for human Thyroid Receptor alpha (THRa1) (AID 2283014; active = hit-call score of the fitted dose curve at least 0.9, where 1 is the maximum)
# In short: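 HepG2 cells transiently transfected with multiplexed GAL4-UAS reporter units for exogenous chimeric THRa1-Gal4; reporter mRNA measured 24 h after dosing by RT-PCR, 6-FAM labelling, HpaI digestion and capillary electrophoresis. Gain-of-signal fitted versus DMSO baseline.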
# [16] = read-out: E-selectin (Homo sapiens) (UniProt P16581); experiment: BSK_3C_Eselectin: BioMAP Diversity Plus: 3C Assay for Eselectin Biomarker Activity (AID 2283015); settings: primary human endothelial cells (HUVEC); actives raise or lower the signal;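 as to outcome: cell surface E-selectin protein quantified by ELISA 24 h after dosing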
# In short: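 Primary human umbilical vein endothelial cells (3C system) were dosed with chemical and cell-surface E-selectin measured by ELISA 24 h later. Bidirectional curve fitting used DMSO as negative control and baseline.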
# [17] = read-out: Interleukin-1 alpha (IL1a), IL1A (gene 3552); experiment: BSK_BE3C_IL1a: BioMAP Diversity Plus: BE3C Assay for Interleukin-1 alpha (IL1a) Biomarker Activity (AID 2283016); settings: primary human bronchial epithelial cells; actives raise or lower the signal
# In short: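 Human primary bronchial epithelial cells (BE3C system) were dosed with compound and IL-1a measured by ELISA 24 h later. Activity was fitted bidirectionally against DMSO baseline; cytotoxicity was tracked in parallel cultures by SRB total-protein staining.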
# [18] = read-out: Monocyte Chemoattractant Protein-1 (MCP1), CCL2 (gene 6347); experiment: BSK_3C_MCP1: BioMAP Diversity Plus: 3C Assay for Monocyte Chemoattractant Protein-1 (MCP1) Biomarker Activity (AID 2283017); settings: primary human endothelial cells (HUVEC); actives raise or lower the signal
# In short: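 Primary human umbilical vein endothelial cells (3C system) were exposed to test chemical for 24 h, after which MCP-1 was quantified by ELISA. Activity was fitted bidirectionally against DMSO as negative control and baseline.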
# [19] = read-out: Monocyte Chemoattractant Protein-1 (MCP1), CCL2 (gene 6347); experiment: BSK_4H_MCP1: BioMAP Diversity Plus: 4H Assay for Monocyte Chemoattractant Protein-1 (MCP1) Biomarker Activity (AID 2283018); settings: primary human endothelial cells (HUVEC); actives raise or lower the signal
# In short: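 Human umbilical vein endothelial cells (4H system) dosed with chemical; MCP-1 measured by ELISA 24 h after dosing. Bidirectional curve fitting against DMSO negative control as baseline; parallel SRB total-protein staining tracks overt cytotoxicity.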
# human Peroxisome Proliferator-activated Receptor delta (PPARd), PPARD (gene 5467), sequence (Q03181 whole entry, looked up, the tested form may be a part): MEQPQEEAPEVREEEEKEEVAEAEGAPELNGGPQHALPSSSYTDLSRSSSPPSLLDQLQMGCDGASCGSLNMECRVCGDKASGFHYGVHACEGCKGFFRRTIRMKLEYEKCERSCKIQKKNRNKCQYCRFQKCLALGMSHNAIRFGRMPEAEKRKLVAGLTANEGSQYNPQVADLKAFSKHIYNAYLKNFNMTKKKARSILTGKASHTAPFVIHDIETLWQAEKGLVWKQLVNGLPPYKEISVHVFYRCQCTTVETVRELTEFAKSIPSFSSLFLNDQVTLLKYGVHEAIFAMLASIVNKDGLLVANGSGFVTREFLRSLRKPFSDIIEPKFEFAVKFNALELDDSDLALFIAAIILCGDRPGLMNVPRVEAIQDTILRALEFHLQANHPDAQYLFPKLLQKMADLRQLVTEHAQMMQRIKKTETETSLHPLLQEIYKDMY
# human Retinoic Acid Receptor beta (RARb), RARB (gene 5915), sequence (P10826 whole entry, looked up, the tested form may be a part): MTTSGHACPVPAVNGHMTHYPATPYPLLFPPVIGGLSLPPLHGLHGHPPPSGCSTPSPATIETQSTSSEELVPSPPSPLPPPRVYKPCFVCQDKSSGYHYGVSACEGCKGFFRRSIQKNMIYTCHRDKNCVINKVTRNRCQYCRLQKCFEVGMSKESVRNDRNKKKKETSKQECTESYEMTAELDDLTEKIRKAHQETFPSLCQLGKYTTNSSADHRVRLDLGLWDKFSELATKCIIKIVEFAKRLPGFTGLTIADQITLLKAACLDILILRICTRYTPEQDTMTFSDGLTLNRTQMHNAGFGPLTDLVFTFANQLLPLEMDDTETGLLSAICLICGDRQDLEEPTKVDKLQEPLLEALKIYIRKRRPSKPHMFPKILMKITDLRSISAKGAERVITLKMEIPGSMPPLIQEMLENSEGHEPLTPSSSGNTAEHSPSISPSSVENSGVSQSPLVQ
# human RAR-related Orphan Receptor gamma (RORg), RORC (gene 6097), sequence (P51449 whole entry, looked up, the tested form may be a part): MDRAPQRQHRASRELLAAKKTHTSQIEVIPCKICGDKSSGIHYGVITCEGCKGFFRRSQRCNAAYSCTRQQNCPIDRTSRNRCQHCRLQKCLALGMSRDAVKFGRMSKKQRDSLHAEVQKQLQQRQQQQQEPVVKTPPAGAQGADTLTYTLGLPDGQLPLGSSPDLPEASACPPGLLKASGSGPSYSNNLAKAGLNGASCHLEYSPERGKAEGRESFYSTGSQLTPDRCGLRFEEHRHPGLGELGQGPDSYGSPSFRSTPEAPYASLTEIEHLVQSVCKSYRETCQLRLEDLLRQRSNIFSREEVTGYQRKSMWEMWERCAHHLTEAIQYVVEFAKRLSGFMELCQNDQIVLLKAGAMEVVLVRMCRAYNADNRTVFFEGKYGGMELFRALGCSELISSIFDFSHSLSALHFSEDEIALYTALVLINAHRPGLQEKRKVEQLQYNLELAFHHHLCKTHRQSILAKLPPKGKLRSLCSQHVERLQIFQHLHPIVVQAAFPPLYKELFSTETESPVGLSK
# human Peroxisome Proliferator-activated Receptor alpha (PPARa), PPARA (gene 5465), sequence (Q07869 whole entry, looked up, the tested form may be a part): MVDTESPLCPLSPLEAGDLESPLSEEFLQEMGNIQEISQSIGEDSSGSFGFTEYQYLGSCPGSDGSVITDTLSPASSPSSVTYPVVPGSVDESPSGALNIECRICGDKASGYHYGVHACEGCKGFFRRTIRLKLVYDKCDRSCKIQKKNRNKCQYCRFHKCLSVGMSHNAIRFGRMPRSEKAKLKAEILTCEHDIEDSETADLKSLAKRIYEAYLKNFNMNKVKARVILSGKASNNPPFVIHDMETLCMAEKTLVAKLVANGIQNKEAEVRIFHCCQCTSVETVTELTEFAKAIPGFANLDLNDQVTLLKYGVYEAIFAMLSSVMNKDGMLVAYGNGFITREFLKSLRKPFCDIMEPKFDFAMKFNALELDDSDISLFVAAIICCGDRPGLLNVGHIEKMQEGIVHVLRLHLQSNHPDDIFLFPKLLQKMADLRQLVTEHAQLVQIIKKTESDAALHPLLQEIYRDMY
# human RAR-related Orphan Receptor beta (RORb), RORB (gene 6096), sequence (Q92753 whole entry, looked up, the tested form may be a part): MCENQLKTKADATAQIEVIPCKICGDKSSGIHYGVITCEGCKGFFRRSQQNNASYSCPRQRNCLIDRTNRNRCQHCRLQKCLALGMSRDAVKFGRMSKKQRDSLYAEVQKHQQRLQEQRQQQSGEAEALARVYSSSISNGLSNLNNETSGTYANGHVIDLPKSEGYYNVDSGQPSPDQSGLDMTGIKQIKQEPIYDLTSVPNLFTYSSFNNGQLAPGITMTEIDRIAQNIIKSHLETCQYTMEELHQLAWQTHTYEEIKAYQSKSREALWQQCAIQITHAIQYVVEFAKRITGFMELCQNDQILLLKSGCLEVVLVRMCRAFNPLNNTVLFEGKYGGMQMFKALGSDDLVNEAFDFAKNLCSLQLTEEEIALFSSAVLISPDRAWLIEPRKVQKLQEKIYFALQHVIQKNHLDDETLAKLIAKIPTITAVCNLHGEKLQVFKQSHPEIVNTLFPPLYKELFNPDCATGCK
# Nuclear receptor subfamily 1 group I member 2 (Homo sapiens), sequence (O75469 whole entry, looked up, the tested form may be a part): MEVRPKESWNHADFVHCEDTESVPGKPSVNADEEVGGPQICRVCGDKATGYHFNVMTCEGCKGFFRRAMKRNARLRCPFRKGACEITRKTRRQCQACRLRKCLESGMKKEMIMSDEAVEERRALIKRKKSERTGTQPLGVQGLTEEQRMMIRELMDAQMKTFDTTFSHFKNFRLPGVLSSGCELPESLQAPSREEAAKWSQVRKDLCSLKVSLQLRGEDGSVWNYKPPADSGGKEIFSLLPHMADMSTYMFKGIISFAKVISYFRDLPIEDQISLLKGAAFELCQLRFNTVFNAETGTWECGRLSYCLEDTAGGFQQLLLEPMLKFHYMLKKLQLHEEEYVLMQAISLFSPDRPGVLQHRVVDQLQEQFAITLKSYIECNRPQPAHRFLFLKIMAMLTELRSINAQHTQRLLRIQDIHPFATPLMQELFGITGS
# human Retinoid X Receptor beta (RXRb), RXRB (gene 6257), sequence (P28702 whole entry, looked up, the tested form may be a part): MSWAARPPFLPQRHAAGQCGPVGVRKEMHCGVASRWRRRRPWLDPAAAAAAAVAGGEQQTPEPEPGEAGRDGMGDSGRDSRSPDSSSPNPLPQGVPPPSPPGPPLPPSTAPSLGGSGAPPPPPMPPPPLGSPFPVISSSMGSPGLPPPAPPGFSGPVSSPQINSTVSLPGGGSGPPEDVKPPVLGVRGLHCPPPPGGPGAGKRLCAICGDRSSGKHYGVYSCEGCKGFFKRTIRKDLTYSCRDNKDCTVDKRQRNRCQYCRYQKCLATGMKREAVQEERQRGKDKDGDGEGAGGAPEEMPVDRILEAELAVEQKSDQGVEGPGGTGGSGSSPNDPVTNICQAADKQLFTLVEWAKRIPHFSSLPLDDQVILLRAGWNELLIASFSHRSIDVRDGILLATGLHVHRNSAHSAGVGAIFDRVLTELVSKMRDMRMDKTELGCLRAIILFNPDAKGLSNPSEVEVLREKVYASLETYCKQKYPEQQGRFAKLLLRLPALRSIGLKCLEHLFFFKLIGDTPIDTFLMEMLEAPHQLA
# human Retinoic Acid Receptor gamma (RARg), RARG (gene 5916), sequence (P13631 whole entry, looked up, the tested form may be a part): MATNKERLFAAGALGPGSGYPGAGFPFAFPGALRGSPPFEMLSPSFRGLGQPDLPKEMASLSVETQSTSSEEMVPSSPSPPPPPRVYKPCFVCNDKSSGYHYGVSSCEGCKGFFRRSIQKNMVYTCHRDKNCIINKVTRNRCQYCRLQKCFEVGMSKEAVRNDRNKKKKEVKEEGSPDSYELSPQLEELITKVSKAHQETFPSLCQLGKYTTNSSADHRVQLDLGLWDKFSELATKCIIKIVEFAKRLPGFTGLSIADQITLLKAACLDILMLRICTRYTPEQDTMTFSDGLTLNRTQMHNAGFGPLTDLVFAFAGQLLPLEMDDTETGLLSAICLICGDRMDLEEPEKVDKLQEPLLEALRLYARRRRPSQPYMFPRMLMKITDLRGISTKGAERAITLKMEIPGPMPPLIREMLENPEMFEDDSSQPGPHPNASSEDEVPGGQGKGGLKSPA
# Retinoic acid receptor alpha (Homo sapiens), sequence (P10276 whole entry, looked up, the tested form may be a part): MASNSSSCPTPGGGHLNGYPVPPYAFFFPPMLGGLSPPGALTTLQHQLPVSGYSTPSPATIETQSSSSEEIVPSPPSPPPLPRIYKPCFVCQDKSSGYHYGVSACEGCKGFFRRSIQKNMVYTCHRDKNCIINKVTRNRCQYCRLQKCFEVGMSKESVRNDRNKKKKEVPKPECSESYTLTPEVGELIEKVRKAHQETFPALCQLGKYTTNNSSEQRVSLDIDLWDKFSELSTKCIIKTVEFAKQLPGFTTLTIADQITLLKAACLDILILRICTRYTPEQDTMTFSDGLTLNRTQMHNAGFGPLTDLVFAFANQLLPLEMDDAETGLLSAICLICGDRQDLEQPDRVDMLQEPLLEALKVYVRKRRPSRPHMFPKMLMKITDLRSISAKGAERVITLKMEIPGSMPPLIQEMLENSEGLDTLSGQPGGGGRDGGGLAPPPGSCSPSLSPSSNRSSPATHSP
# Peroxisome proliferator-activated receptor gamma (Homo sapiens), sequence (P37231 whole entry, looked up): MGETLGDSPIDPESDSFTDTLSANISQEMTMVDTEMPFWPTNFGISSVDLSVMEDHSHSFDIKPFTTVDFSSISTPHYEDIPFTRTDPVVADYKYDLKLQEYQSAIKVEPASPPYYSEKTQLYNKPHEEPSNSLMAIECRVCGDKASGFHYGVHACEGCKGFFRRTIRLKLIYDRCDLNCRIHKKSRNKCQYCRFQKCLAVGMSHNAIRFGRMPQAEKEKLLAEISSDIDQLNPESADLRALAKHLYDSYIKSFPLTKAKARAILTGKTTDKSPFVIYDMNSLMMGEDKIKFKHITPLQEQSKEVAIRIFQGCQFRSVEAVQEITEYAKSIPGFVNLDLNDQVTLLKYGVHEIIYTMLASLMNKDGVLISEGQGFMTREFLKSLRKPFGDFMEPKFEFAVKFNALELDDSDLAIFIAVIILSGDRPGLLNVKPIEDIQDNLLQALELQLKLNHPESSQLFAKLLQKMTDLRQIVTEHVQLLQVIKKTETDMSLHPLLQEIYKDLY
compound,measurement,setting,value
NS(=O)(=O)C(F)(F)C(F)(F)C(F)(F)C(F)(F)C(F)(F)C(F)(F)C(F)(F)C(F)(F)F,AC50,[1],35.2 µM (active) and 55 µM (active) and 55.3 µM (active)
same,AC50,[2],30.6 µM (active) and 46.8 µM (active) and 54 µM (active)
same,AC50,[3],88.4 µM (active)
same,outcome,[3],inactive
same,outcome,[4],inactive
same,AC50,[5],56.8 µM (active) and 51.5 µM (active)
same,outcome,[5],inactive
same,outcome,[6],inactive
same,outcome,[7],inactive
same,AC50,[8],30.3 µM (active) and 38.9 µM (active)
same,AC50,[9],100 µM (active) and 59 µM (active) and 41.8 µM (active)
same,outcome,[10],inactive
same,outcome,[11],inactive
same,outcome,[12],inactive
same,outcome,[13],inactive
same,outcome,[14],inactive
same,outcome,[15],inactive
same,AC50,[16],32.5 µM (active) and 56.3 µM (active) and 49.4 µM (active)
same,AC50,[17],43.9 µM (active) and 42.4 µM (active)
same,outcome,[17],inactive
same,AC50,[18],34.4 µM (active) and 47.7 µM (active) and 48.9 µM (active)
same,AC50,[19],24.8 µM (active) and 37.8 µM (active) and 11.1 µM (active)
COc1ccc(O)c(C(C)(C)C)c1,outcome,[1],inactive
same,outcome,[2],inactive
same,outcome,[3],inactive
same,outcome,[5],inactive
same,outcome,[6],inactive
same,outcome,[7],inactive
same,outcome,[8],inactive
same,outcome,[9],inactive
same,AC50,[10],4.55 µM (active)
same,outcome,[11],inactive
same,AC50,[14],8.56 µM (active)
same,outcome,[15],inactive
same,outcome,[16],inactive
same,outcome,[17],inactive
same,outcome,[18],inactive
same,outcome,[19],inactive
CCC(C)(c1ccc(O)cc1)c1ccc(O)cc1,outcome,[1],inactive
same,outcome,[2],inactive
same,outcome,[3],inactive
same,outcome,[5],inactive
same,AC50,[8],26.8 µM (active)
same,AC50,[9],46.1 µM (active)
same,outcome,[9],inactive
same,AC50,[10],2.52 µM (active) [middle of 4 runs]
same,outcome,[12],inactive
same,outcome,[13],inactive
same,AC50,[14],9.02 µM (active) and 17.8 µM (active) and 19.6 µM (active)
same,outcome,[14],inactive
same,outcome,[15],inactive
same,outcome,[16],inactive
same,outcome,[17],inactive
same,AC50,[18],20 µM (active)
same,AC50,[19],10.7 µM (active)
Nn1cnnc1,outcome,[1],inactive
same,outcome,[2],inactive
same,outcome,[3],inactive
same,outcome,[5],inactive
same,outcome,[6],inactive
same,outcome,[8],inactive
same,outcome,[9],inactive
same,outcome,[15],inactive
same,outcome,[16],inactive
same,outcome,[17],inactive
same,outcome,[18],inactive
same,outcome,[19],inactive
O=NN(c1ccccc1)c1ccccc1,outcome,[1],inactive
same,outcome,[2],inactive
same,outcome,[3],inactive
same,outcome,[4],inactive
same,outcome,[5],inactive
same,AC50,[8],6.14 µM (active)
same,outcome,[9],inactive
same,AC50,[10],29.9 µM (active)
same,outcome,[13],inactive
same,AC50,[14],52.2 µM (active)
same,outcome,[16],inactive
same,outcome,[17],inactive
same,outcome,[18],inactive
same,outcome,[19],inactive
